Measured values: the supplement of paper PMC12494721
Where a name gives a salt, the structure may show the parent alone. Unmarked numbers belong to inactive results.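 The calls were made as follows: for the amine columns active = adjusted P below 0.05 in both replicates with a change the same way and a mean fold change under 0.8 or over 1.25; inactive = the rest.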

Tested on: Clostridium sporogenes DSM 1664
Assay: fold change of Tryptamine concentration vs plate DMSO controls (fold change (ratio)); higher = more amine produced, active = hit call of the paper (significant change in both replicates, either direction)
Conditions: incubation time: 27 h, anaerobic, 37 °C
Procedure, shortened: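 Each value is the fold change relative to DMSO-only wells on the same plate. Four gut bacterial strains were grown anaerobically in mGAM at 37 °C for 27 h in 80 µL wells, starting at OD 0.1 before a 1:1 dilution, with compounds at 20 µM final (sweeteners 50 µM). Whole cultures were extracted with cold acetonitrile/methanol containing 0.1% formic acid, centrifuged, and amines were quantified by LC–triple-quadrupole MS (dynamic MRM) against external calibration curves with within-batch drift correction. Values are means of 2 biological replicates.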

SMILES	fold change of Tryptamine concentration
CCCSc1nc(N[C@@H]2C[C@H]2c2ccc(F)c(F)c2)c2nnn([C@@H]3C[C@H](OCCO)[C@@H](O)[C@H]3O)c2n1 [Ticagrelor] (20 µM)	0.88
CNc1ncnc2c1ncn2[C@@H]1O[C@H](CO)[C@@H](O)[C@H]1O [N6-methyladenosine] (20 µM)	1.03
Cc1c(N(C)CS(=O)(=O)O)c(=O)n(-c2ccccc2)n1C [Dipyrone sodium salt] (20 µM)	1.11
CN(c1nccc(=O)[nH]1)C1CCN(c2nc3ccccc3n2Cc2ccc(F)cc2)CC1 [Mizolastine] (20 µM)	0.967
CC(CN(C)C)C(C)(O)Cc1ccc(Cl)cc1 (stereo not given) [Clobutinol hydrochloride] (20 µM)	1.02
Oc1c(Cl)cc(Cl)c2cccnc12 [Chloroxine] (20 µM)	1.02
CC(=O)OCC(=O)[C@@]1(O)CC[C@H]2[C@@H]3CCC4=CC(=O)CC[C@]4(C)[C@@]3(F)[C@@H](O)C[C@@]21C [Fludrocortisone acetate] (20 µM)	1
CC1=C(C(=O)O)N2C(=O)[C@@H](NC(=O)[C@H](N)c3ccc(O)cc3)[C@H]2SC1 [Cefadroxil] (20 µM)	0.974
OC[C@H]1O[C@@](CO)(O[C@H]2O[C@H](CO)[C@@H](O)[C@H](O)[C@H]2O)[C@@H](O)[C@@H]1O [Sucrose] (50 µM)	1.07
CCN(CC)CCOC(=O)C(c1ccccc1)C1CCCCC1 (stereo not given) [Drofenine hydrochloride] (20 µM)	0.99
